Source: PubChem BioAssay AID1159580 (chemical genetic matrix, 2015)
“And” between values parts separate entries of the source, which are not always exact repeats. Identical values can stand only once. Screen size: about 5,500 compounds; about 2,000 (36%) were called active. Inconclusive results (about 18%) are left out. Cut-off read from the data, not from the text of the source: active = normalized growth mostly below about 0.91 (no sharp cut-off); inconclusive = no clear call, values can overlap the other calls; inactive = mostly above about 0.92. The list shows a part of the results.

Experiment: chemical genetic growth profiling, strain panel (AID 1159580);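 note: tested at 20 µM; growth read once vehicle control cultures reached saturation at 30 °C; 1 = growth at the plate median or of vehicle wells; lower values mean less growth of the strain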
Conditions: S. cerevisiae deletion strains, growth OD

Measured: normalized growth

NCCS
inactive: locus YAL013W, strain DEP1, hits give low values 1 | locus YAL021C, strain ccr4, hits give low values 0.977 | locus YAL026C, strain drs2, hits give low values 0.99 | locus YAL030W, strain snc1, hits give low values 1.01 | locus YAL040C, strain CLN3, hits give low values 0.985 | locus YBL061C, strain skt5, hits give low values 0.988 | locus YBR009C, strain hhf1, hits give low values 0.988 | locus YBR021W, strain FUR4, hits give low values 1 | locus YBR023C, strain chs3, hits give low values 0.987 | locus YBR171W, strain sec66, hits give low values 0.998 | locus YBR229C, strain ROT2, hits give low values 1.01 | locus YBR231C, strain swc5, hits give low values 0.991 | locus YBR279W, strain paf1, hits give low values 1 | locus YCL011C, strain gbp2, hits give low values 0.982 | locus YCL016C, strain dcc1, hits give low values 0.976 | locus YCL029C, strain bik1, hits give low values 1.02 | locus YCL061C, strain MRC1 (second series), hits give low values 1.01 | locus YCL061C, strain MRC1, hits give low values 1 | locus YCL069W, strain vba3, hits give low values 0.992 | locus YCR088W, strain abp1, hits give low values 0.994 | locus YDL005C, strain med2, hits give low values 0.981 | locus YDL035C, strain GPR1, hits give low values 1.02 | locus YDL040C, strain nat1, hits give low values 0.992 | locus YDL074C, strain BRE1, hits give low values 1.02 | locus YDL101C, strain DUN1, hits give low values 1.01 | locus YDL134C, strain PPH21, hits give low values 1.02 | locus YDL185W, strain tfp1, hits give low values 1 | locus YDL192W, strain arf1, hits give low values 1.01 | locus YDR001C, strain nth1, hits give low values 0.997 | locus YDR069C, strain doa4, hits give low values 0.988 | locus YDR101C, strain arx1, hits give low values 1 | locus YDR137W, strain rgp1, hits give low values 1 | locus YDR150W, strain NUM1, hits give low values 1.01 | locus YDR159W, strain sac3, hits give low values 0.986 | locus YDR162C, strain NBP2, hits give low values 1.01 | locus YDR195W, strain ref2 0.923 | locus YDR297W, strain sur2, hits give low values 0.999 | locus YDR318W, strain mcm21, hits give low values 1.01 | locus YDR334W, strain swr1, hits give low values 0.972 | locus YDR335W, strain msn5, hits give low values 0.991 | locus YDR363W, strain ESC2, hits give low values 1.03 | locus YDR388W, hits give low values 1.01 | locus YDR392W, strain spt3, hits give low values 0.969 | locus YDR502C, strain sam2, hits give low values 1.01 | locus YEL003W, strain gim4, hits give low values 0.986 | locus YEL037C, strain rad23, hits give low values 0.983 | locus YEL061C, strain CIN8 (second series), hits give low values 0.976 | locus YEL061C, strain CIN8, hits give low values 1.01 | locus YER002W, strain NOP16, hits give low values 0.992 | locus YER015W, strain faa2, hits give low values 0.995 | locus YER016W, strain bim1, hits give low values 1 | locus YER110C, hits give low values 1.02 | locus YER111C, strain swi4, hits give low values 0.986 | locus YER155C, strain BEM2 (second series), hits give low values 0.982 | locus YER155C, strain BEM2, hits give low values 1.01 | locus YER167W, strain BCK2, hits give low values 1.02 | locus YFR010W, strain ubp6, hits give low values 0.981 | locus YGL078C, strain dbp3, hits give low values 1.02 | locus YGL086W, strain mad1, hits give low values 1.01 | locus YGL167C, strain pmr1, hits give low values 0.982 | locus YGL173C, strain kem1, hits give low values 0.986 | locus YGL227W, strain vid30, hits give low values 0.984 | locus YGL240W, strain doc1, hits give low values 0.976 | locus YGL248W, strain PDE1, hits give low values 1.01 | locus YGL253W, strain hxk2, hits give low values 0.979 | locus YGR078C, strain PAC10, hits give low values 1.02 | locus YGR135W, strain pre9, hits give low values 1.02 | locus YGR229C, strain SMI1, hits give low values 1.01 | locus YGR252W, strain gcn5, hits give low values 1.04 | locus YHR013C, strain ard1, hits give low values 0.972 | locus YHR027C, strain rpn1, hits give low values 0.985 | locus YHR030C, strain SLT2, hits give low values 1.02 and 1.03 | locus YHR079C, strain IRE1 (second series), hits give low values 1.02 | locus YHR079C, strain IRE1, hits give low values 1.04 | locus YHR094C, strain hxt1, hits give low values 1.01 | locus YHR129C, strain ARP1, hits give low values 1.01 | locus YHR142W, strain chs7, hits give low values 0.984 | locus YHR200W, strain rpn10, hits give low values 1.02 | locus YIL066C, strain RNR3, hits give low values 1.02 | locus YIL073C, strain SPO22, hits give low values 1.02 | locus YIL125W, strain kgd1, hits give low values 1.01 | locus YIR030C, strain dcg1, hits give low values 1.03 | locus YJL092W, strain hpr5, hits give low values 0.997 | locus YJL095W, strain BCK1 (second series), hits give low values 0.996 | locus YJL095W, strain BCK1, hits give low values 1.01 and 1.02 | locus YJL115W, strain asf1, hits give low values 0.966 | locus YJL129C, strain trk1, hits give low values 0.995 | locus YJL134W, strain LCB3, hits give low values 1.01 | locus YJL154C, strain vps35, hits give low values 0.988 | locus YJL164C, strain tpk1, hits give low values 0.99 | locus YJL166W, strain qcr8, hits give low values 1 | locus YJL168C, strain set2, hits give low values 1.02 | locus YJL187C, strain SWE1 (second series), hits give low values 1.01 | locus YJL187C, strain SWE1, hits give low values 0.992 | locus YJR043C, strain POL32, hits give low values 1.01 | locus YJR066W, strain TOR1, hits give low values 0.998
